# Data: PMC11062922 (Nature Chemical Biology, 2023)
# Where two headings read alike, the source gives them in different places.
# Assays:
# Design in all cases: species or system human, MV4-11 + K-562 + COLO205 + SK-N-BE2 + OVCAR-8
# DCTPP1 = conditions: read-out: apparent Kd; compound concentrations:100 nM and 1000 nM (sheet 'Samples'); n = 1
# NLK = conditions: read-out: apparent Kd; compound concentrations:100 nM and 1000 nM (sheet 'Samples'); n = 1
# PDXK = conditions: read-out: apparent Kd, n = 1
# PIK3C3 = conditions: read-out: apparent Kd; compound concentrations:100 nM and 1000 nM (sheet 'Samples'); n = 1
# PIK3CB = conditions: read-out: apparent Kd; compound concentrations:100 nM and 1000 nM (sheet 'Samples'); n = 1
# PIK3CD = conditions: read-out: apparent Kd, n = 1
# CSNK2A2 = conditions: read-out: apparent Kd, compound concentrations: 100 nM and 1000 nM (sheet 'Samples'), n = 1
# DAPK3 = conditions: read-out: apparent Kd; compound concentrations:100 nM and 1000 nM (sheet 'Samples'); n = 1
# EGFR = conditions: read-out: apparent Kd, n = 1
# HSP90B1 = conditions: read-out: apparent Kd; compound concentrations:100 nM and 1000 nM (sheet 'Samples'); n = 1
# IRAK1 = conditions: read-out: apparent Kd; compound concentrations:100 nM and 1000 nM (sheet 'Samples'); n = 1
# CSNK2A1;CSNK2A3 = conditions: read-out: apparent Kd; compound concentrations: 100 nM and 1000 nM (sheet 'Samples'), CATDS: 0.129612529480612; n = 1
# FYN = conditions: read-out: apparent Kd; compound concentrations: 100 nM and 1000 nM (sheet 'Samples'), CATDS: 8.5832491833895103E-2; n = 1
# PRKD1 = conditions: read-out: apparent Kd; compound concentrations: 100 nM and 1000 nM (sheet 'Samples'), CATDS: 0.12301509267520799; n = 1
# PRKD2 = conditions: read-out: apparent Kd; compound concentrations: 100 nM and 1000 nM (sheet 'Samples'), CATDS: 0.237501197916752; n = 1
# PRKD3 = conditions: read-out: apparent Kd; compound concentrations: 100 nM and 1000 nM (sheet 'Samples'), CATDS: 0.165514181456969; n = 1
# DDR1 = conditions: read-out: apparent Kd, n = 1
# MAPK11 = conditions: read-out: apparent Kd; compound concentrations: 100 nM and 1000 nM (sheet 'Samples'), CATDS: 0.201173372459408; n = 1
# MAPK14 = conditions: read-out: apparent Kd; compound concentrations: 100 nM and 1000 nM (sheet 'Samples'), CATDS: 0.39757840601660499; n = 1
# MAPKAPK2 = conditions: read-out: apparent Kd; compound concentrations: 100 nM and 1000 nM (sheet 'Samples'), CATDS: 0.28488469813325601; n = 1
# RET = conditions: read-out: apparent Kd; compound concentrations:100 nM and 1000 nM (sheet 'Samples'); n = 1
# DDR2 = conditions: read-out: apparent Kd; compound concentrations:100 nM and 1000 nM (sheet 'Samples'); n = 1
# PDGFRB = conditions: read-out: apparent Kd; compound concentrations:100 nM and 1000 nM (sheet 'Samples'); n = 1
# DYRK1A = conditions: read-out: apparent Kd; compound concentrations:100 nM and 1000 nM (sheet 'Samples'); n = 1
# EIF2AK1 = conditions: read-out: apparent Kd; compound concentrations:100 nM and 1000 nM (sheet 'Samples'); n = 1
# IRAK3 = conditions: read-out: apparent Kd; compound concentrations:100 nM and 1000 nM (sheet 'Samples'); n = 1
# OPA1 = conditions: read-out: apparent Kd; compound concentrations:100 nM and 1000 nM (sheet 'Samples'); n = 1
# DJA1 = tested on: T1, DJA1; conditions: read-out: apparent Kd, n = 1
# T1 construct: gene DNAJA1
# TGFBR1 = conditions: read-out: apparent Kd; compound concentrations:100 nM and 1000 nM (sheet 'Samples'); n = 1
# DHCR24 = conditions: read-out: apparent Kd; compound concentrations: 100 nM and 1000 nM (sheet 'Samples'), CATDS: 0.35595473001681699; n = 1
# EIF5B = conditions: read-out: apparent Kd; compound concentrations: 100 nM and 1000 nM (sheet 'Samples'), CATDS: 0.317916944834297; n = 1
# TOP2B = conditions: read-out: apparent Kd; compound concentrations: 100 nM and 1000 nM (sheet 'Samples'), CATDS: 0.32838798877743502; n = 1
# GRAMD1A = conditions: read-out: apparent Kd; compound concentrations: 100 nM and 1000 nM (sheet 'Samples'), CATDS: 0.16329310208272499; n = 1
# STK16 = conditions: read-out: apparent Kd; compound concentrations: 100 nM and 1000 nM (sheet 'Samples'), CATDS: 0.15656127155851701; n = 1
# TAOK1 = conditions: read-out: apparent Kd; compound concentrations: 100 nM and 1000 nM (sheet 'Samples'), CATDS: 0.164417003355011; n = 1
# TESK1 = conditions: read-out: apparent Kd; compound concentrations: 100 nM and 1000 nM (sheet 'Samples'), CATDS: 0.150305676910791; n = 1
# [1] = compound concentrations:100 nM and 1000 nM (sheet 'Samples')
structure (smiles),measurement,setting,value
O=c1cc(N2CCOCC2)nc2n(Cc3cccc(Cl)c3Cl)c(C3CC3)nn12 [GSK2358994A],potency estimated from few doses,DCTPP1,1.2 µM
same,potency estimated from few doses,NLK,2.26 µM
same,potency estimated from few doses,PDXK; [1],1.95 µM
same,potency estimated from few doses,PIK3C3,0.00902 µM
same,potency estimated from few doses,PIK3CB,0.00364 µM
same,potency estimated from few doses,PIK3CD; [1],0.0142 µM
COc1cccc(-n2ncc3c(N/N=C/c4ccc(C)cc4)ncnc32)c1 [GW829877X],potency estimated from few doses,CSNK2A2; CATDS: 1,1.94 µM
Cl.O=S1CCN(Cc2ccc(-c3ccc4ncnc(Nc5ccc(OCc6ccccc6)c(F)c5)c4c3)o2)CC1 [GW576924A],potency estimated from few doses,DAPK3,1.76 µM
same,potency estimated from few doses,EGFR; [1],0.0288 µM
same,potency estimated from few doses,HSP90B1,1.1 µM
same,potency estimated from few doses,IRAK1,1.54 µM
Cc1cccc(-c2nc(Nc3ccc4[nH]nnc4c3)c3ccccc3n2)n1 [GW867587X],potency estimated from few doses,CSNK2A1;CSNK2A3,0.199 µM
same,potency estimated from few doses,CSNK2A2; CATDS: 0.107908062412964,0.369 µM
same,potency estimated from few doses,FYN,1.18 µM
same,potency estimated from few doses,"PIK3CD; compound concentrations: 100 nM and 1000 nM (sheet 'Samples'), CATDS: 0.50363081174980595",0.0132 µM
same,potency estimated from few doses,PRKD1,0.233 µM
same,potency estimated from few doses,PRKD2,0.047 µM
same,potency estimated from few doses,PRKD3,0.103 µM
Cc1ccc(NC(=O)c2ccnc(N3CCCC3)c2)cc1-c1ccc(C(=O)NCC2CC2)cc1 [GW769076X],potency estimated from few doses,"DDR1; compound concentrations: 100 nM and 1000 nM (sheet 'Samples'), CATDS: 0.199850350995284",0.57 µM
same,potency estimated from few doses,MAPK11,0.559 µM
same,potency estimated from few doses,MAPK14,0.14 µM
same,potency estimated from few doses,MAPKAPK2,0.25 µM
COC(=O)Nc1nc2ccc(Oc3ccc(NC(=O)Nc4cc(C(F)(F)F)ccc4F)cc3)cc2[nH]1.Cl [GW654607A],potency estimated from few doses,DDR1; [1],2.14 µM
same,potency estimated from few doses,RET,0.64 µM
CCNC(=O)O[C@H]1CN[C@H](C#Cc2cc3ncnc(Nc4ccc(OCc5cccc(F)c5)c(Cl)c4)c3s2)C1 [GSK192082A],potency estimated from few doses,"EGFR; compound concentrations: 100 nM and 1000 nM (sheet 'Samples'), CATDS: 1",0.177 µM
O=C(Nc1ccccc1)Nc1cccc(Oc2ccc3nccn3n2)c1 [TPKI-39],potency estimated from few doses,DDR2,0.732 µM
same,potency estimated from few doses,PDGFRB,0.853 µM
COc1ccc(-c2oc3ncnc(N)c3c2-c2ccc(OC)cc2)cc1 [SB-589132],potency estimated from few doses,DYRK1A,1.95 µM
same,potency estimated from few doses,EIF2AK1,2.27 µM
same,potency estimated from few doses,IRAK3,1.12 µM
same,potency estimated from few doses,OPA1,1.86 µM
same,potency estimated from few doses,PIK3CD; [1],0.151 µM
Clc1ccc(-c2cc(-c3c[nH]nc3-c3ccccn3)ccn2)cc1 [GW681251X],potency estimated from few doses,DJA1; [1],0.843 µM
same,potency estimated from few doses,TGFBR1,0.856 µM
Cc1ccc(NC(=O)Nc2ccc(Cl)cc2)cc1-c1ccc(C(=O)Nc2ccncc2)cc1 [GSK1398472A],potency estimated from few doses,DHCR24,1.5 µM
same,potency estimated from few doses,EIF5B,1.88 µM
same,potency estimated from few doses,TOP2B,1.75 µM
Cc1c(O)cccc1Nc1ccnc2ccc(C(F)(F)F)cc12.Cl [GW466413A],potency estimated from few doses,"DJA1; compound concentrations: 100 nM and 1000 nM (sheet 'Samples'), CATDS: 0.25359634336132503",0.686 µM
same,potency estimated from few doses,GRAMD1A,1.49 µM
same,potency estimated from few doses,"PDXK; compound concentrations: 100 nM and 1000 nM (sheet 'Samples'), CATDS: 0.146836673645412",1.89 µM
same,potency estimated from few doses,STK16,1.63 µM
same,potency estimated from few doses,TAOK1,1.47 µM
same,potency estimated from few doses,TESK1,1.79 µM
